Shown are actives, neighbours in structure and some others; about 9.5% of the full set was active somewhere.
RE007 growth inh: less growth of the S. pombe RE007 Vpr strain; 360,000 compounds, 0.21% hits; AID 651644; S. pombe RE007 Vpr strain, BacTiter-Glo ATP luminescence, 24 h; Potency, µM (highest dose often 92.2 µM), for inactives: at the highest dose activity change, negative = less growth, most hits filed as inhibitors; active means well fitted falling curve with a large enough effect; inconclusive means small, poorly fitted or top-dose-only effect; inactive means no such curve, though single readings can be large or run the other way; further: on the % scale 0 is the no-effect control and ±100 the full control effect; nearly all actives have a fitted effect of over 50% in size
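Fission yeast RE007 carrying one integrated HIV-1 vpr copy, seeded at OD 0.01 in PMG+AL medium with 23 nL pinned compound. Grown 24 h at 30 degrees; viability read by BacTiter-Glo luminescence after 5 min.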
SARS PLP yeast: blocks SARS-CoV papain-like protease in a yeast assay. S. cerevisiae expressing SARS-CoV PLpro, growth rescue. 330,000 compounds, 0.19% hits. Potency, µM (titrated, usually from 32.9 µM), for inactives: at the highest dose activity, positive = growth rescue, most hits filed as activators; calls by dose curve; further: 0% is about no effect; nearly all actives have a fitted effect of over 55% in size
Pf growth 48h: P. falciparum growth inhibition at 48 hours (one generation). 310,000 compounds, 5.9% hits. P. falciparum luciferase growth in erythrocytes, 48 h. AID 504832. Potency, µM (series often up to 28.7 µM), for inactives: top-dose activity change, negative = inhibition, most hits filed as inhibitors; further: on the % scale 0 is the no-effect control and ±100 the full control effect
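In quantitative HTS format, infected erythrocytes bearing luciferase-reporter parasites were treated for a single generation at 37 C. Luminescence after adding detection reagent served as the growth measure.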
Pf growth 96h: P. falciparum growth inhibition at 96 hour, primary screen for plastid delayed-death inhibitors; Potency, µM (top dose mostly 28.7 µM), without a hit: top-dose activity change, negative = inhibition, usual class: inhibitors; AID 504834; 320,000 compounds, 6.9% hits; P. falciparum luciferase reporter growth, 96 h; further: on the % scale 0 is the no-effect control and ±100 the full control effect
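Cell-based qHTS: luciferase-tagged P. falciparum in erythrocytes (2% hematocrit, 0.05% parasitemia final) incubated with compounds for 96 hours, 37 C, 5% CO2; luciferase detection reagent then added and luminescence measured.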
NS1 inh: influenza NS1 inhibition; 270,000 compounds, 0.4% hits; Potency, µM (series often up to 46.1 µM), without a hit: at the top dose activity, positive = more growth; calls by dose curve; further: actives are rising curves; nearly all actives have a fitted effect of over 50% in size
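Compounds were scored for reversing the slow growth caused by influenza A NS1 in S. cerevisiae, measured by optical density at 600 nm. Assay medium contained 2% galactose at pH 6.0; NS1-free yeast of the same strain were the positive control.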
Active calls of the source: *; ? = inconclusive; / = not tested or not shown; [ ] = dose if it differs, or a comment. Unless noted, the call rests on the fitted dose curve; in most records, active means well fitted inhibition curve with a large enough effect; inconclusive means small, poorly fitted or top-dose-only effect, or another doubt; inactive means no such curve, though single readings can be large or run the other way. Potency means the concentration at half of the fitted maximal effect.

SMILES	RE007 growth inh	SARS PLP yeast	Pf growth 48h	Pf growth 96h	NS1 inh
COC(=O)c1cc(NC(=O)Nc2cccc(Cl)c2)ccc1Cl	0.1%	-21.6%	9.28µM*	14.7µM*	-55.1%
O=C(NC1CCCC1)C(c1ccccc1)n1c(Cc2cc(F)cc(F)c2)nc2ccccc21 (configuration not stated)	-4.0%	/	/	/	/
COc1cccc(C(=O)Nc2ccc(NC(=O)C3CC3)cn2)c1	3.9%	-1.8%	151.8%	8.28µM*	-9.5%
Cn1c(N)c(C(=O)COC(=O)C2(c3ccc(F)cc3)CCCC2)c(=O)n(C)c1=O	13.9%	-6.3%	4.15µM*	2.33µM*	-32.9%
Oc1ccc2ccccc2c1CN1CCCC1	-15.5%	-1.5%	13.1µM*	37.6%	1.5%
O=C(NCc1cccnc1)[C@@H]1[C@@H](C(=O)O)[C@H]2CC[C@@H]1O2	/	/	/	/	8.7%
CC(C)C(=O)N1CCC1(C)C(=O)Nc1ccc2[nH]ccc2c1 (configuration not stated)	7.5%	/	/	/	/
CSc1nc(NCc2ccco2)c2c3c(sc2n1)CN(C)CC3	/	0.1%	2.94µM*	-2.7%[5.75 µM]	2.9%
Cc1cccc(-c2cc3nc4c(c(N5CCCC(O)C5)n3n2)CCC4)c1 (configuration not stated)	7.2%	-45.2%	6.57µM*	-30.9%	-237.5%
COc1cccc(-c2csc(N3CCN(C(=O)Nc4ccc(Cl)cc4)CC3)n2)c1	-14.5%	-4.3%	?	25.2%	-42.0%
O=C(NCC1CCCO1)c1cccc(S(=O)(=O)N(Cc2ccccc2)c2ccccc2)c1 (configuration not stated)	16.8%	2.2%	?	-2.0%	/
CC(=O)C[C@H](O)CC(=O)[C@@H]1OC(=O)CCCCC/C=C/Cc2ccccc21	21.3%	3.5%	/	/	/
CCCCOc1ccc2c(c1)C(=O)c1cc(O)ccc1-2	-26.6%	-4.7%	76.2%	47.9%	-30.3%
COc1ccc(C(=O)Oc2cccc3cccnc23)cc1S(=O)(=O)N1CCOCC1	31.6µM*	-6.6%	?	-16.7%	-43.6%
COc1cc2ncnc(NCCc3ccccc3)c2cc1OC	-10.1%	1.0%	10.4µM*	?	2.5%
COc1cccc(N2CCN(C(=S)Nc3ccccc3OC)CC2)c1	1.0%	1.7%	-14.1%	9.28µM*	13.9%
COc1ccccc1C1C2=C(N=C3SCC(=O)N31)c1ccccc1CC2 (configuration not stated)	7.3%	-5.0%	?	?	-10.7%
COC(=O)c1cc(OC)c(OC)cc1NC(=O)c1ccc(C)o1	-5.5%	20.1%	/	5.22µM*	-2.1%
CC1(C)CC(=O)C=C(c2n[nH]nc2C2CC2)C1	-22.7%	/	/	/	/
COc1ccc(CCNC(=O)CN2C(=O)c3cccc4cccc(c34)C2=O)cc1OC	5.0%	0.4%	12.4%	10.4µM*	2.5%
COc1ccc(-n2c(SCC(=O)NCC3CCCO3)nc3c(c2=O)SC(C)C3)cc1 (configuration not stated)	12.6%	0.3%	11.7µM*	?	9.0%
COc1ccc(CCNC(=O)C(C)c2ccc([N+](=O)[O-])cc2)cc1 (configuration not stated)	6.5%	-0.3%	-10.3%	8.28µM*	/
O=C(c1ccc2c(=O)n(Cc3ccc4c(c3)OCO4)c(=S)[nH]c2c1)N1CCCCC1	6.5%	2.7%	0.0%	?	?
CC1CN(C(=O)Nc2ccc(F)cc2F)CC(C)O1 (configuration not stated)	4.0%	-4.4%	21.6%	1.8%	-2.2%
CC(C)(C)C(=O)Nc1sc2c(c1-c1nc3ccccc3[nH]1)CCCC2	0.1%	-0.9%	9.28µM*	?	13.5%
SMILES	RE007 growth inh	SARS PLP yeast	Pf growth 48h	Pf growth 96h	NS1 inh
C=CCNc1nc(Cl)nc(NCc2ccco2)n1	3.7%	-4.7%	?	9.28µM*	-10.5%
COCc1ccc(CN2CCc3c([nH]c4ccccc34)C2CC(C)C)o1 (configuration not stated)	-17.9%	0.1%	?	6.57µM*	28.2%
O=c1c2ccccc2nc(-c2ccco2)n1CCc1ccc(O)cc1	13.4%	2.6%	?	?	-8.5%
CCCNCc1cc(Br)ccc1OCC(=O)NCCc1ccccc1	-24.1%	?	13.1µM*	11.7µM*	-6.0%
COc1ccc2c(c1OC)CN1CCc3cc4c(cc3C1C2)OCO4 (configuration not stated)	-11.6%	1.0%	?	?	-2.7%
CCOC(=O)C1(CCc2ccccc2)CCN(C(=O)C2=C(C)OCCO2)CC1	-11.0%	-1.0%	-3.8%	?	-2.2%
CN(C)C1=NP(N(C)C)(N(C)C)=NC(c2ccccc2)=N1	13.8%	7.3%	0.0%	1.65µM*	7.8%
COc1cc(/C=C/C(=O)c2c(O)ccc3c(C)cc(=O)oc23)ccc1O	14.6%	/	?	?	-7.5%
C=CCN(CC=C)C(=O)c1cccc(S(=O)(=O)N2c3ccccc3CC2C)c1 (configuration not stated)	14.9%	-1.1%	2.33µM*	?	7.2%
CCc1ccc(CN2CCN(Cc3cc(Br)ccc3O)CC2)cc1	-5.1%	-4.9%	0.233µM*	1.17µM*	/
O=C(Nc1ccncc1)c1cccc(S(=O)(=O)N2CCc3ccccc32)c1	-14.7%	3.4%	10.4µM*	?	/
CCOC(=O)c1sc(N2C(=O)C(O)=C(C(=O)c3ccc(C)o3)C2c2cccc([N+](=O)[O-])c2)nc1C (configuration not stated)	-6.6%	2.2%	30.6%	14.7µM*	?
CCCOC1OC(=O)c2c1ccc(OC)c2OC (configuration not stated)	2.0%	-17.8%	17.8%	5.22µM*	3.3%
COc1cc(NC(=O)c2cc(Cl)nnc2Cl)cc(OC)c1OC	3.5%	0.5%	11.7µM*	?	-0.6%
O=C(NCCN1CCC(n2c(=O)[nH]c3ccccc32)CC1)c1ccc(F)cc1Cl	-19.8%	/	/	/	/
Cc1ccc(S(=O)(=O)NC(=O)NCc2ccccc2)cc1	18.7%	7.6%	/	/	-13.7%
CCCCn1c(N)c(N(CC)C(=O)c2c(C)noc2C)c(=O)[nH]c1=O	12.4%	16.7%	/	/	/
COc1ccc(Cn2c(N)c(C(=O)NCc3ccco3)c3nc4ccccc4nc32)cc1OC	-12.2%	-4.7%	?	3.7µM*	?
CCOC(=O)C1CCCN(C(=O)c2ccc3c(c2)NC(=O)C(N2CCOCC2)S3)C1 (configuration not stated)	-4.9%	-4.6%	8.28µM*	?	6.0%
Cc1cccc(N2CC34C=CC(O3)C(C(=O)O)C4C2=O)c1 (configuration not stated)	-2.8%	-1.8%	27.9%	13.4%	2.3%
Cc1ccnc(NS(=O)(=O)c2ccc(NC(=O)c3cc(=O)c4ccccc4o3)cc2)n1	-2.6%	3.3%	-2.9%	?	12.4%
COc1ccc(S(=O)(=O)N2CCc3ccccc32)cc1C(=O)Nc1cccnc1	-5.4%	0.4%	?	2.94µM*	0.7%
CCCCN(Cc1ccco1)C(=O)C1CCCN(c2ncnc3c2nc2n3CCCCC2)C1 (configuration not stated)	-2.6%	-1.6%	9.28µM*	15.1%	-53.1%

Source: PubChem BioAssay
